Only a selection was taken, and hits are over-represented in it overall.
LmPK inh: inhibitors of Leishmania mexicana pyruvate kinase | Potency, µM (top dose mostly 57.5 µM), without a hit: at the highest dose activity change, negative = inhibition, hits mostly inhibitors | AID 1721 | purified LmPK, Kinase-Glo ATP luminescence, 1 h | 290,000 tested, 0.37% active | Q27686; note: potency is the fitted concentration of half-maximal effect; % is set by controls: 0 for no effect and ±100 for the full control effect
Target sequence (Q27686 whole entry, looked up): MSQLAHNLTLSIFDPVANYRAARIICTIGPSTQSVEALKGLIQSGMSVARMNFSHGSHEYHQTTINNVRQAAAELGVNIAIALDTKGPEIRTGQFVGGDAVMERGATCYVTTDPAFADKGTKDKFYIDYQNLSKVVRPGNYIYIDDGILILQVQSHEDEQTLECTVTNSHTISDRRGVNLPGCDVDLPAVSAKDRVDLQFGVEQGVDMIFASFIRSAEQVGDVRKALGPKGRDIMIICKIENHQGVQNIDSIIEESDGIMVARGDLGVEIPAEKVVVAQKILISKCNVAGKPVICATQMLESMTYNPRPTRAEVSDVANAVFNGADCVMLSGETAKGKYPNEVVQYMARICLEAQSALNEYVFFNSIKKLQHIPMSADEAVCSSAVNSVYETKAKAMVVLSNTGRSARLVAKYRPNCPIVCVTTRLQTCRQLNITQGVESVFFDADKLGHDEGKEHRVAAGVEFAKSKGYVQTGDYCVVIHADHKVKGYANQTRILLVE
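qHTS format; LmPK 0.1 nM; substrates PEP 0.5 mM and ADP 0.1 mM. One-hour room-temperature incubation, then coupled luciferase luminescence; 0.5 nM enzyme wells mark activation.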
CHX counter: counter-screen for Shiga toxin inhibitors: cycloheximide protein synthesis inhibition | cell reporter, cycloheximide protein synthesis inhibition counterscreen | max response, % | 300,000 tested, 12% active | AID 2314; in the data active = max response mostly above about 13%, no sharp cut-off; inactive = mostly below about 14%; note: read at 38.3 µM for the half of the compounds with a filed dose; 0% is about no effect
Giardia FBPA inh: Giardia lamblia aldolase inhibition. A8B2U2. purified Giardia FBPA. Potency, µM (titrated, usually from 59.6 µM), for the others: at the top dose activity, negative = inhibition, hits mostly inhibitors. 290,000 tested, 0.71% active. AID 2451; note: potency is the fitted concentration of half-maximal effect; % is set by controls: 0 for no effect and ±100 for the full control effect; nearly all actives have a fitted effect of over 55% in size
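40 nM FBPA preincubated 10 min at RT with compound (up to 57.5 uM final), then substrate plus GAPDH/TPI/NAD/arsenate coupling and diaphorase/resazurin added. Fluorescence read after 20 min at RT, 525/598 nm.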
Shiga toxin inh: Shiga toxin inhibition | AID 2315 | inhibition, % at 38.7 µM | Vero cells, Shiga toxin protein synthesis inhibition reporter | 290,000 tested, 9.2% active; in the data active = inhibition mostly above about 28%, no sharp cut-off; inactive = mostly below about 43%; note: 0% is about no effect
Sm TGR block: blocks Schistosoma mansoni thioredoxin glutathione reductase | Q962Y6 | purified TGR, DTNB reduction, TNB absorbance 405 nm | Potency, µM (titrated, usually from 114 µM), inactives show at the highest dose activity change, negative = inhibition, hits mostly inhibitors | 360,000 tested, 3% active; note: potency is the fitted concentration of half-maximal effect; % is set by controls: 0 for no effect and ±100 for the full control effect; nearly all actives have a fitted effect of over 60% in size
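First, TGR (20 nM dispensed) and NADPH were mixed with compound. Second, a 15 min room-temperature incubation followed. Third, further NADPH and then DTNB were added to start the reaction. Finally, TNB absorbance was monitored kinetically.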
Tb PYK inh: T. brucei pyruvate kinase inhibition; Q57TT1; Potency, µM (top dose mostly 76.8 µM), for inactives: at the highest dose activity, negative = inhibition, actives largely listed as inhibitors; TbPYK enzyme, Kinase-Glo Plus ATP luminescence, 45 min; 410,000 tested, 0.12% active; note: potency is the fitted concentration of half-maximal effect; % is set by controls: 0 for no effect and ±100 for the full control effect; nearly all actives have a fitted effect of over 50% in size
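Luminescence from Kinase-Glo Plus, added after a 45-minute room-temperature reaction, served as the end-point read-out. The enzyme and substrate were preincubated with compound before ADP (130 uM final) initiated turnover. Concentration-effect curves came from normalized qHTS data.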
* = called active by the depositor; i = inactive; ? = inconclusive; . = no result shown; + = active, no number; [ ] = remark or other dose. Unless noted, calls come from the whole dose curve; as a rule, active = well fitted curve in the direction sought with a large enough effect; inconclusive = small, poorly fitted or top-dose-only effect, or another doubt; inactive = no such curve, though single readings can be large; an effect the other way counts as inactive or inconclusive.

SMILES	LmPK inh	CHX counter	Giardia FBPA inh	Shiga toxin inh	Sm TGR block	Tb PYK inh
CCCC(=O)Nc1nc2ccc(NC(=O)c3ccccc3F)cc2s1	6%	21*	-1%	47*	0%	0%
O=C(NC(Cc1ccc(O)cc1)C(=O)O)c1ccc2c(c1)OCO2 (centres undefined)	.	.	.	.	-17%	1%
Cc1nc(C)n(CC(=O)N2CCCC(C(=O)c3cccc4ccccc34)C2)n1 (centres undefined)	-1%	14*	1%	24	?	-6%
Cc1noc(C)c1C(=O)Nc1nccs1	0%	-3	.	-10	?	-4%
Cc1ccc(NC(=O)CCl)c(C)c1	10%	3	0%	2	25µM*	4%
COc1ccc2c(c1)S(=O)(=O)c1ccccc1N2	-1%	-2	-5%	-4	5%	-1%
COc1cccc(-n2cc(C(=O)Nc3ccccc3C(N)=O)c3ccccc3c2=O)c1	.	.	.	.	4%	0%
O=C(O)C(=O)Nc1nc(-c2ccc3c(c2)OCCO3)cs1	-11%	14*	6%	26*	-4%	-15%
CC[C@@]1(c2ccccc2C)C(=O)N(C(=O)OC)N1C(=O)OC	-3%	0	-16%	-5	6.3µM*	-16%
O=C(NCc1ccccc1)c1noc2c1CCCC2	-11%	44*	6%	34	6%	-4%
C=CCOC(=O)C1=C(C)N=c2s/c(=C3\C(=O)N(CC(=O)O)c4ccccc43)c(=O)n2C1c1ccc(OC)cc1 (centres undefined)	-25%	-2	-8%	18	18µM*	?
O=C(CSc1nnc2ccccn12)NCc1cccs1	11%	21*	-3%	52*	4%[11.4 µM]	6%
O=C(COCc1cc(-c2cccs2)on1)N1CCN(c2ccccc2)CC1	.	.	.	.	0%	1%
CCc1ccn2cc(-c3cc(-c4ccccc4)no3)nc2c1	16µM*	37*	-7%	23	26%	-7%
Cc1cc2[nH]c(=O)cc(-c3ccccc3)n2n1	0%	17*	?	47	-2%	-4%
O=C(/C=C/c1ccco1)OCC(=O)c1ccc(OC(F)F)cc1	.	.	.	.	22µM*	-11%
CCCn1cnc2c(c1=O)c1nc3ccccc3nc1n2Cc1ccccc1OC	2%	-2	3%	-7	0%	.
COc1cc(C)ccc1OCCSc1nc2ccc(NC(=O)c3cccs3)cc2s1	.	.	.	.	4%	-3%
c1ccc(CNc2ncnc3c2cnn3-c2ccccc2)cc1	7%	13*	-4%	45	-19%	-9%
CC(C)c1nc2cc(C(=O)N3CCNC(=O)C3c3cccc(F)c3)ccc2o1 (centres undefined)	-4%	12*	11%	54	2%	0%
Cc1nn(-c2ccccc2)c(Cl)c1/C=N/NC(=O)c1ccnn1C	-3%	34*	.	107*	-8%	2%
CCOC(=O)C1CCCN(c2nc3ccccc3nc2C(C#N)C(=O)OCCOC)C1 (centres undefined)	8%	-1	-23%	-6	-17%	6%
O=C(NNC(=O)C1CCC1)c1ccc(Br)cc1	.	.	.	.	0%	1%
Cc1ccccc1OCCCC(=O)Nc1ccc(S(=O)(=O)Nc2onc(C)c2C)cc1	-2%	3	.	-5	-16%	6%
C=CCn1c(C)nc2ccccc2c1=O	8%	5	4%	-5	2%	6%
SMILES	LmPK inh	CHX counter	Giardia FBPA inh	Shiga toxin inh	Sm TGR block	Tb PYK inh
S=C(Nc1ccccc1)N1N=C(c2cccs2)CC1c1cccs1 (centres undefined)	1%	7	-7%	20*	-12%	-22%
O=C(/C=C/c1ccc(Cl)cc1Cl)Nc1ccc(CN2CCOCC2)cc1	1%	2	5%	2	-1%	3%
CC(C)CN1CCN(CC#Cc2ccccc2)CC1CCO (centres undefined)	5%	6	0%	22	-30%	-1%
O=C(NNC(=O)c1ccccc1OCc1ccccc1Cl)c1csc(N2CCOCC2)n1	-3%	10*	.	14	-2%	-11%
Cc1cc(C)c(C)c(S(=O)(=O)N2CCC(C(=O)Nc3ccc(S(=O)(=O)N4CCOCC4)cc3)CC2)c1C	0%	9	.	-8	1%	-9%
O=C(N/N=C1/CCCc2ccccc21)c1cc([N+](=O)[O-])cc([N+](=O)[O-])c1	0%	-2	-3%	-3	-14%	.
Cc1nc2ccc(N=NN(C)C)cc2[nH]1	?	-2	-22%	24	20µM*	?
CCOC(=O)c1[nH]c2c(c1Cc1ccccc1)C(=O)CC(c1ccccc1)C2 (centres undefined)	.	.	.	.	8%	-7%
CN(Cc1cccnc1)C(=O)c1cc(COc2ccc3c(c2)CCCC3)on1	0%	70*	-4%	82*	-23%	-3%
C/C(=N\Nc1ccc(C(=O)O)cc1)c1ccc(Br)cc1	4%	21*	8%	42*	?	2%
COc1ccc(C(=O)O)cc1NC(=S)NC(=O)c1ccc(-c2ccc(Cl)cc2)o1	0%	7	4%	30	28µM*	1%
O=C(CCCC(=O)N/N=C\c1ccccn1)N/N=C\c1ccccn1	3%	0	-2%	-20	-2%	-11%
O=C(CSc1nnc(SCc2ccccc2)s1)N/N=C/c1c[nH]c2ccccc12	5%	17	-22%	31	-14%	-4%
CC(NC(=O)c1sc2ccccc2c1Cl)C1CCCO1 (centres undefined)	-6%	36*	0%	24	-4%	-1%
CCOc1ccc(C(=O)Nc2ccc(S(=O)(=O)Nc3nccc(C)n3)cc2)cc1OCC	0%	-4	-16%	-10	3%	4%
O=C(/C=C/c1ccc(-c2ccccc2)o1)c1ccccc1	-20%	74*	-25%	72*	?	-1%
Cc1cc(C)n2c(SCc3cccs3)nnc2n1	2%	15*	0%	+	-12%	-22%
COc1ccc(OC)c(CNC(=O)c2ccc(C)c(NC(=O)c3nsc4ccccc34)c2)c1	.	.	.	.	5%	-7%
O=C(NNC(=O)c1ccccc1Cl)c1ccc2c(c1)OCCO2	.	.	.	.	.	-1%
O=C(CSc1ccc(-c2ccccn2)nn1)Nc1ccc(F)cc1F	-1%	-2	.	-7	0%	2%
O=C(Nc1nc2ccccc2[nH]1)C1CCN(S(=O)(=O)c2cccs2)CC1	0%	14*	-6%	13	-20%	5%
COc1ccc(OCc2cc(C(=O)N(C)C3CCOC3)no2)c(Cl)c1 (centres undefined)	0%	27*	.	43	-7%	-2%
Nc1nnc(/C=C/c2ccccc2)s1	-17%	44*	-1%	37*	2%	1%
Nc1nnnn1/N=C/c1ccc(O)cc1	16µM*	7	5%	-5	-10%	-8%
O=C(O)CNC(=O)c1ccccc1NC(=O)c1ccco1	1%	-1	5%	-8	-10%	9%
CCOC(=O)C1CCN(Cc2ccc(OCc3ccccc3)cc2)CC1	-15%	3	?	6	3%	4%
